Measurements as given in PubChem BioAssay (NCI).
This is part of a sample that, as a whole, favours compounds with a hit. Of some 79,000 tested, about 15% had one in any assay. Unmarked numbers belong to inactive results. Active and inactive are the calls of the source. Rule as the data show it: active = growth inhibition above about 70%; inactive = the rest.

How the values were obtained:
[1] = NCI Yeast Anticancer Drug Screen. Data for the rad50 strain (AID 155);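 also: 0% = growth of vehicle-only cultures of the same strain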; conditions: S. cerevisiae rad50 strain growth inhibition, active compounds read high
Outline: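 Yeast carrying a defined DNA repair defect were exposed to test compounds, and growth was compared with vehicle-treated controls to give percent inhibition.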

[2] = NCI Yeast Anticancer Drug Screen. Data for the mec2-1 strain (AID 157); conditions: S. cerevisiae mec2-1 strain, active compounds read high
Outline: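 Yeast mec2-1 mutant treated with compound. Readout: growth inhibition vs vehicle controls.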

[3] = NCI Yeast Anticancer Drug Screen. Data for the sgs1 mgt1 strain (AID 161);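 also: 0% = growth of cultures given vehicle only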; conditions: S. cerevisiae sgs1 mgt1 strain, active compounds read high
Outline: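 Read-out: growth inhibition vs vehicle controls. Cells: mutant yeast strain deficient in DNA damage repair.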

[4] = NCI Yeast Anticancer Drug Screen. Data for the cln2 rad14 strain (AID 165);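 also: 0% = growth equal to vehicle treated cultures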; conditions: S. cerevisiae cln2 rad14 strain, active compounds read high
Outline: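 cln2 rad14 yeast strain; compound exposure; growth inhibition read vs vehicle controls.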

[5] = NCI Yeast Anticancer Drug Screen. Data for the bub3 strain (AID 167); conditions: S. cerevisiae bub3 mutant strain, active compounds read high
Outline: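 Compounds were applied to a genetically altered yeast strain carrying a cell-cycle control defect. Growth inhibition was scored against vehicle-treated controls.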

[6] = NCI Yeast Anticancer Drug Screen. Data for the mlh1 rad18 strain (AID 175); conditions: S. cerevisiae mlh1 rad18 strain growth inhibition, active compounds read high
Outline: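 Yeast w/ defined DNA-repair lesions; compound exposure; growth vs vehicle controls → % inhibition.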

[7] = at 5.0 µM (retest, dose inferred, filed as 0.5)
[8] = at 50.0 µM (retest, dose inferred, filed as 5.0)

Row | Compound | growth inhibition [1, 7] | growth inhibition [1, 8] | growth inhibition ([1]; at 50.0 µM) | growth inhibition [2, 7] | growth inhibition [2, 8] | growth inhibition ([2]; at 50.0 µM) | growth inhibition [3, 7] | growth inhibition [3, 8] | growth inhibition ([3]; at 50.0 µM) | growth inhibition [4, 7] | growth inhibition [4, 8] | growth inhibition ([4]; at 50.0 µM) | growth inhibition [5, 7] | growth inhibition [5, 8] | growth inhibition ([5]; at 50.0 µM) | growth inhibition [6, 7] | growth inhibition [6, 8] | growth inhibition ([6]; at 50.0 µM)
1 | CN(NC(=O)c1cccs1)C1=NCCCN1 | 43% | 83% (active) | -18.2% | 8% | 21% | -4.9% | 65% | 76% (active) | -16.9% | 6% | 33% | 10.3% | 18% | 22% | 4.8% | 23% | 55% | -20.7%
2 | O=S(=O)(c1ccccc1)n1cc(C[P+](c2ccccc2)(c2ccccc2)c2ccccc2)c2ccccc21 | 21% | 99% (active) | 99.3% (active) | -1% | 99% (active) | 99.5% (active) | 20% | 98% (active) | 99.5% (active) | 8% | 99% (active) | 98.1% (active) | 10% | 99% (active) | 99.4% (active) | 27% | 99% (active) | 99.3% (active)
3 | CCCCCCCCS(=O)(=O)Nc1ccccc1 | 11% | 98% (active) | 99.3% (active) | 0% | 99% (active) | 99.2% (active) | 6% | 99% (active) | 99.3% (active) | 4% | 99% (active) | 99.4% (active) | 4% | 99% (active) | 99.1% (active) | -5% | 61% | 99.1% (active)
4 | COc1ccc2c(c1)Cc1ccccc1C2=O | 14% | 34% | 15.8% | 3% | 8% | 4% | 0% | 1% | 6.75% | 1% | 3% | -0.35% | 75% (active) | 85% (active) | 40.6% | 2% | 14% | 9.1%
5 | CN(C)CC/C(=N\Nc1ccc([N+](=O)[O-])cc1)c1ccccc1 | 12% | 65% | 99.5% (active) | 8% | 86% (active) | 84.4% (active) | 29% | 96% (active) | 99.2% (active) | 1% | 62% | 98.8% (active) | 8% | 98% (active) | 99.7% (active) | 19% | 97% (active) | 98.5% (active)
6 | N#CS/C(C(Cl)=C(Cl)Cl)=C(/Cl)[N+](=O)[O-] | 99% (active) | 100% (active) | 88.8% (active) | 99% (active) | 100% (active) | 92% (active) | 99% (active) | 99% (active) | 85.9% (active) | 99% (active) | 99% (active) | 89.5% (active) | 99% (active) | 100% (active) | 90% (active) | 99% (active) | 99% (active) | 84% (active)
7 | CCCCCCCCCCCCCCCCCC(=O)OCCOCCO | -12% | -16% | -2.4% | -22% | -46% | -0.25% | -10% | -23% | -2.7% | -33% | -21% | 60.8% | -27% | -24% | -13.3% | -28% | -25% | -21.6%
8 | COC([C@@H](OC(=O)c1ccccc1)[C@H](OC(=O)c1ccccc1)C(O)COC(=O)c1ccccc1)n1cc(C)c(=O)[nH]c1=O (stereo not given in full) | -8% | 26% | 17.1% | -8% | 18% | 49.5% | 4% | 33% | 65.5% | 8% | 57% | 53.5% | -19% | 28% | 71.8% (active) | -3% | 69% | 67.3%
9 | CCOc1ccccc1C(=O)Nc1cc(C)nn1-c1ccccc1 | 5% | 4% | 29.4% | 7% | 4% | 99.2% (active) | 7% | 6% | 99.4% (active) | 0% | -1% | 98.8% (active) | -1% | -3% | 99.3% (active) | -1% | 0% | 99.5% (active)
10 | CCCCCCCCCCCCCCCCCC[N+]1(C)CCC[N+](C)(CCCCCCCCCCCCCCCCCC)CC1 (stereo not given) | 2% | 26% | 41.8% | -3% | 17% | 83.4% (active) | 2% | 53% | 47% | 0% | 3% | 7.9% | 0% | 77% (active) | 50.6% | 2% | 24% | 84% (active)
